Assay [1] in a line: Nuclear factor erythroid 2-related factor 2/antioxidant responsive element (Nrf2/ARE) small molecule agonists: qHTS cell viability counter screen in human keratinocytes (AID 1919968; active = well fitted curve in the direction sought with a large enough effect in the repeat runs; an effect the other way counts as inactive or inconclusive; note: nearly all actives have a fitted effect of over 55% in size; note: potency is the fitted concentration of half-maximal effect). The procedure, abridged:
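In human HaCaT keratinocytes stably expressing an ARE-driven luciferase, compound exposure lasted 23 h at 37 C under 5% CO2. Viable cells are quantified with a protease-based fluorogenic reagent (CellTiter-Fluor) read 1 h after addition.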
(In qHTS, concentration-response curves come from the screen itself.)

A short description of assay [2]: Nuclear factor erythroid 2-related factor 2/antioxidant responsive element (Nrf2/ARE) small molecule agonists: luciferase reporter gene qHTS assay in human keratinocytes (AID 1919969). Note: nearly all actives have a fitted effect of over 35% in size. Note: potency is the fitted concentration of half-maximal effect. For orientation: A reporter such as luciferase makes a cellular process visible.
Assay [3] has as its target Gonadotropin-releasing hormone receptor (Homo sapiens) (UniProt P30968). The experiment in a line: Human gonadotropin-releasing hormone receptor (GnRHR) small molecule agonists, calcium flux assay in GnRHR-HEK293 cells (AID 1920063). Note: nearly all actives have a fitted effect of over 35% in size. The method in brief:
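Intracellular calcium rise is the read-out: engineered human GnRHR HEK293 cells, dye-loaded, are exposed to DMSO-dissolved compounds and fluorescence at Ex/Em 480/540 is tracked for 3 min.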

The target in assay [4] is KiSS-1 receptor (Homo sapiens) (UniProt Q969F8). Nature of the assay: Human kisspeptin (KISS1R) small molecule agonists, calcium flux assay in KISS1R-HEK293 cells (AID 1920064; active = well fitted curve in the direction sought with a large enough effect in the repeat runs; an effect the other way counts as inactive or inconclusive). The procedure, abridged:
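Concentration-response testing used 15 concentrations in triplicate on human KISS1R-expressing HEK293 cells. Calcium-dependent fluorescence (Ex/Em 480/540) was followed kinetically for 3 min after compound transfer.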
(In general: A change in cytosolic calcium serves as a functional read-out for many receptors and channels.)

The nature of assay [5]: p53 small molecule agonists, cell-based qHTS assay with rat liver microsomes (AID 1963578). The method in brief:
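p53RE-bla cells, 4,000/well, pre-incubated 5 h, then given compounds plus rat liver microsomes (0.5 mg/mL final) and NADPH (0.5 mg/mL final). Incubation 16 h at 37 C; beta-lactamase reporter read by LiveBLAzer fluorescence after 2 h at room temperature.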

Assay [6] is described as follows: p53 small molecule agonists, cell-based qHTS assay with human liver microsomes: qHTS cell viability counter screen (AID 1963579). Note: nearly all actives have a fitted effect of over 45% in size. The method in brief:
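p53RE-bla cells, 4,000/well, dosed 5 hours after plating, with human liver microsomes (0.5 mg/mL final) plus NADPH (0.5 mg/mL final), 16 hours at 37 C. Viability read as CellTiter-Glo luminescence after 30 min at room temperature.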

Assay [7] is described as follows: p53 small molecule agonists, cell-based qHTS assay with rat liver microsomes: qHTS cell viability counter screen (AID 1963580). Note: nearly all actives have a fitted effect of over 45% in size. Note: potency is the fitted concentration of half-maximal effect. The procedure, abridged:
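Cytotoxicity counter screen: intracellular ATP measured by CellTiter-Glo luminescence in the same wells as the beta-lactamase reporter read, on HCT-116 p53RE-bla cells exposed 16 h at 37 C to compounds with rat liver microsomes and NADPH, each 0.5 mg/mL final.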

Assay [8] in a line: p53 small molecule agonists, cell-based qHTS assay: qHTS cell viability counter screen (AID 1963581). Note: nearly all actives have a fitted effect of over 45% in size. Note: potency is the fitted concentration of half-maximal effect. The method in brief: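 Luminescence from CellTiter-Glo, reflecting ATP content, serves as the cytotoxicity measure; it is taken after the 2 h reporter substrate step in HCT-116 p53RE-bla cells dosed for 16 h at 37 C.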
Assay [9] can be described thus: p53 small molecule agonists, cell-based qHTS assay (AID 1963582; active = well fitted activation curve with a large enough effect in the signal ratio in the repeat runs, not every such curve was filed as active; the % refers to the signal ratio). The method in brief: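 After plating, p53RE-bla cells sat 5 h in the incubator; compounds or DMSO vehicle were pinned in; a 16 h incubation at 37 C followed; FRET substrate was added and, 2 h later at RT, fluorescence was measured.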
Assay [10] concerns the target 5-hydroxytryptamine receptor 2A (Homo sapiens) (UniProt P28223). Nature of the assay: 5-hydroxytryptamine receptor 2A (HTR2A) small molecule antagonists, cell-based qHTS assay (AID 1963586). Note: nearly all actives have a fitted effect of over 45% in size. The procedure, abridged:
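CHO cells stably expressing human HTR2A were plated for 18 h at 37 C, then loaded with calcium dye for 1 h. Compounds were preincubated 5 min at room temperature before DOI (4 nM solution) was added. Kinetic fluorescence was read for 3 min.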

Assay [11] shares this target. The experiment in a line: 5-hydroxytryptamine receptor 2A (HTR2A) small molecule agonists, cell-based qHTS assay (AID 1963587). Note: nearly all actives have a fitted effect of over 30% in size. The procedure, abridged: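 CHO cells stably expressing human HTR2A, plated 18 h, loaded with calcium dye 1 h at 37 C. Agonist mode: compounds added and intracellular calcium fluorescence recorded kinetically for 2 min at 1 sec intervals.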

For assay [12], the target named is Muscarinic acetylcholine receptor M1 (Homo sapiens) (UniProt P11229). The experiment in a line: Cholinergic receptor muscarinic 1 (CHRM1) small molecule antagonists, cell-based qHTS assay (AID 1963588). Note: nearly all actives have a fitted effect of over 40% in size. The method in brief: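 Compounds were tested at 15 concentrations in three independent runs. Dye-loaded CHRM1-CHO cells were exposed 5 min at room temperature before stimulation by acetylcholine added at 50nM. Intracellular calcium was read kinetically on FDSS for 3 min.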
Sequence of Muscarinic acetylcholine receptor M1 (Homo sapiens) (P11229 whole entry, looked up): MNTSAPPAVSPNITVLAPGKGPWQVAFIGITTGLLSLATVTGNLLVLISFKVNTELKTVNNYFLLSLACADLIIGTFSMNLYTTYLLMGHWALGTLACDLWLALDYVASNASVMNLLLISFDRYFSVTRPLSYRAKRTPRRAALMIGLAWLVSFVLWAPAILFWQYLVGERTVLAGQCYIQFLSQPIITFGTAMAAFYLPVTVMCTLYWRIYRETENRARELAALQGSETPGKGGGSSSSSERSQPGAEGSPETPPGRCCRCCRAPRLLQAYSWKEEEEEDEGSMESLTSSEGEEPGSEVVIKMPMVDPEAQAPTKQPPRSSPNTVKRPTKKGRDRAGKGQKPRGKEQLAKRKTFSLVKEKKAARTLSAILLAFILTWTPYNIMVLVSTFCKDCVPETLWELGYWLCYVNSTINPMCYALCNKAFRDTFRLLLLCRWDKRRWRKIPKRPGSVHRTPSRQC

Assay [13] shares this target. Nature of the assay: Cholinergic receptor muscarinic 1 (CHRM1) small molecule agonists, cell-based qHTS assay (AID 1963589). Note: nearly all actives have a fitted effect of over 35% in size. The method in brief: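 Fluorescent calcium dye reports M1 activation in stably transfected CHO cells. Compounds, 15 concentrations, added after 1 h dye loading at 37 C; kinetic reading at 1 sec intervals.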
Assay [14] can be described thus: cAMP Responsive Elements (CRE) small molecule agonists, cell-based qHTS assay (AID 1963590). The procedure, abridged: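 Compound exposure lasted 3 h at 37 C/5% CO2 in CRE-bla HEK 293T cells grown in assay medium with 10% dialyzed FBS and 25 mM HEPES. Reporter signal came from LiveBLAzer B/G FRET substrate, 2 h, room temperature.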
The nature of assay [15]: cAMP Responsive Elements (CRE) small molecule antagonists, cell-based qHTS assay (AID 1963591; active = well fitted inhibition curve with a large enough effect in the signal ratio in the repeat runs, not every such curve was filed as active; the % refers to the signal ratio). The procedure, abridged: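 Stimulation used NKH477 at a final 0.25 uM for 3 h in compound-treated CRE-bla HEK293T cells, seeded 18 h beforehand. Reporter activity was measured with LiveBLAzer B/G FRET substrate after 2 h at room temperature.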
The target in assay [16] is Beta-2 adrenergic receptor (Homo sapiens) (UniProt P07550). The experiment in a line: Adrenergic beta2 receptor (ADRB2) small molecule antagonists, cell-based qHTS assay (AID 1963592). Note: series mostly up to about 92 µM; nearly all actives have a fitted effect of over 50% in size. The method in brief:
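Assay format: CHO-ADRB2 cells, 18-20hr seeding at 37C/5% CO2, then compound plus 1nM isoproterenol agonist mix for 0.5hr RT. Homogeneous time-resolved fluorescence cAMP detection after 1hr, expressed as 665/615 nm ratio.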

For assay [17] the target is unchanged. Nature of the assay: Adrenergic beta2 receptor (ADRB2) small molecule agonists, cell-based qHTS assay (AID 1963593).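 Note: CHO cells stably overexpressing human ADRB2.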 The procedure, abridged: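 CHO cells stably over-expressing ADRB2 were plated overnight at 37C, then dosed with compounds plus a stimulation mix containing 100uM IBMX and 25uM Ro-20-1724 for 0.5hr at room temperature. cAMP was measured by HTRF competition, 1hr.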

Assay [18] deals with D(2) dopamine receptor (Homo sapiens) (UniProt P14416). Nature of the assay: Dopamine D2 receptor (DRD2) small molecule agonists, cell-based qHTS assay (AID 1963594). Note: nearly all actives have a fitted effect of over 35% in size. The method in brief: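 HEK293 cells stably expressing human DRD2, pre-treated with PDE inhibitor Ro20-1724 (0.1 mM final) and compound 10 min at room temperature, then stimulated with NKH477 (200nM […]) for 30 min. cAMP read by HTRF (665/620 nm).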
Sequence of D(2) dopamine receptor (Homo sapiens) (P14416 whole entry, looked up): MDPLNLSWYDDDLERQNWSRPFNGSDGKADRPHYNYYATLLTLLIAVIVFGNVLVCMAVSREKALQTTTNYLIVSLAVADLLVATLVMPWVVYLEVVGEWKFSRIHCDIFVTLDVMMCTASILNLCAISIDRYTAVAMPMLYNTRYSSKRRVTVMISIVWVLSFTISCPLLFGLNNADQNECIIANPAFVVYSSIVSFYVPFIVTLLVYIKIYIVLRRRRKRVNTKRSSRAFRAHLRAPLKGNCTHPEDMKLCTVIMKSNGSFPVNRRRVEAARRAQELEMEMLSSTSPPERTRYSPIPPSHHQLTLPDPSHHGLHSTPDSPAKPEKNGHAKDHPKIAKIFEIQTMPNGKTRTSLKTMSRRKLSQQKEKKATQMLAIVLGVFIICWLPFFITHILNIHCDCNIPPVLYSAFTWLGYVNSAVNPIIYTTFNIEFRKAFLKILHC

Assay [19] has the same target. The experiment in a line: Dopamine D2 receptor (DRD2) small molecule antagonists, cell-based qHTS assay (AID 1963595; active = well fitted inhibition curve with a large enough effect in the signal ratio in the repeat runs, with a control signal flat; the % refers to the signal ratio). The procedure, abridged:
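Antagonist mode in DRD2-HEK293 cells: after compound addition with 0.1 mM Ro20-1724, cells received quinpirole (12 nM) and NKH477 (200 nM) for 30 min at room temperature; HTRF cAMP read after 1 h detection.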

Assay [20] is described as follows: G protein-coupled receptor (GPCR) small molecule agonists, calcium flux assay: HEK293 wild type cell line counter screen (AID 1920065). The procedure, abridged: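 Fluorescence intensity signals activation. After overnight (18 h) culture and a 1 h calcium dye load at 37 C, compounds are added by pin tool and the plate read at 480/540 nm for 3 min in 1 s steps.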

The record followed here is PubChem BioAssay (Tox21).

Structures are written as SMILES. “And” between values parts separate entries of the source, which are not always exact repeats. Equal values may be shown once. Inconclusive results are not listed. The source made the active and inactive calls. Unless noted, calls come from the whole dose curve.

Sequence of 5-hydroxytryptamine receptor 2A (Homo sapiens) (P28223 whole entry, looked up): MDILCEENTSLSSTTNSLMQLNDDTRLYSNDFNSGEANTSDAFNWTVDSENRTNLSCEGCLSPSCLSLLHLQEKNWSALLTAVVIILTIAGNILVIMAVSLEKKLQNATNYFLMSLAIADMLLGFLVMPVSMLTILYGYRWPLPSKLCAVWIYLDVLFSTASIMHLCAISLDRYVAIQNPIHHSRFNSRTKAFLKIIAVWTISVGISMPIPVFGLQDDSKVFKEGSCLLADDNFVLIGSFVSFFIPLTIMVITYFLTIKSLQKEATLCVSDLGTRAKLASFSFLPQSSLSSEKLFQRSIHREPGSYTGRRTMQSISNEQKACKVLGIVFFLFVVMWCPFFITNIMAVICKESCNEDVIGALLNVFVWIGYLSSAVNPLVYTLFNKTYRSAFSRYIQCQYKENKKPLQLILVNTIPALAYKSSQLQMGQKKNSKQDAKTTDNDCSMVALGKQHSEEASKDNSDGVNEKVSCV
Sequence of Beta-2 adrenergic receptor (Homo sapiens) (P07550 whole entry, looked up): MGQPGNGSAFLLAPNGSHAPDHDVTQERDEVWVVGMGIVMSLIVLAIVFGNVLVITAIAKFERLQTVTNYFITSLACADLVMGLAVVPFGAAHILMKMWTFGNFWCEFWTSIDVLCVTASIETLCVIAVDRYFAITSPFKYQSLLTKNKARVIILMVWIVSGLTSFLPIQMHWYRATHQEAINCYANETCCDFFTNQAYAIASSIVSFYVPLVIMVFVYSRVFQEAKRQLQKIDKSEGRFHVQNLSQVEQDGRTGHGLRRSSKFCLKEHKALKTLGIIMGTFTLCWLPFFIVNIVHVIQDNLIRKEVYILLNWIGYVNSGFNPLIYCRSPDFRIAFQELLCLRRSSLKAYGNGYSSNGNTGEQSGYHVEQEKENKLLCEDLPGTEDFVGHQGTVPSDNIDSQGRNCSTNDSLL
Sequence of Gonadotropin-releasing hormone receptor (Homo sapiens) (P30968 whole entry, looked up): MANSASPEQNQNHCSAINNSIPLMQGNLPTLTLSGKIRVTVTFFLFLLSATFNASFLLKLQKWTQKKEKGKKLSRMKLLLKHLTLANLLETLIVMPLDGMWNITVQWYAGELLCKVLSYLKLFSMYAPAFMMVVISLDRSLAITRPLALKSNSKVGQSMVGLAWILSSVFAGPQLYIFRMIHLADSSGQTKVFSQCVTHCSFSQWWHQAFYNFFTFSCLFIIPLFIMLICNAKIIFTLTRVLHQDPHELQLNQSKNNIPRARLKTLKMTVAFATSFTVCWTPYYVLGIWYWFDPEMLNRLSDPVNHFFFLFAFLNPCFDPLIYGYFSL
Sequence of KiSS-1 receptor (Homo sapiens) (Q969F8 whole entry, looked up): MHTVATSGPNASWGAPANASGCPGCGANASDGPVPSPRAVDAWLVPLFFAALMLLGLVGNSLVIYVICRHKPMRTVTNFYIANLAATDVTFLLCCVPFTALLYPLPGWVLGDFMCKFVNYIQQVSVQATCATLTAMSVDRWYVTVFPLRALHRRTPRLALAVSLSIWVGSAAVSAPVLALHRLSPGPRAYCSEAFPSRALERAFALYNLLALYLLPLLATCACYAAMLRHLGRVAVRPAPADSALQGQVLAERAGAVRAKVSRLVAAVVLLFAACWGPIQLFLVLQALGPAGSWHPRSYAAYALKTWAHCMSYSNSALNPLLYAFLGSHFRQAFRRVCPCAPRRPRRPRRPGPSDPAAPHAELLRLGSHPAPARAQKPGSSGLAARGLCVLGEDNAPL

Regarding `Nc1cccc(Cl)c1`, the Potency entry in assay [1], in [2], in [3], in assay [4], in assay [5] and in assay [6] was “inactive” each time. Besides, the Potency entry in [7], in [8], in assay [9], in [10], in assay [11] and in [12] was “inactive” each time. In addition, the Potency entry in [13], in assay [14], in [15], in [16], in assay [17] and in [18] was “inactive” in each case. In addition, in assay [19], the Potency entry is “inactive”.
Regarding `C[N+](C)(C)CC(=O)O`, the Potency entry in assay [1], in assay [2], in assay [3], in assay [4], in [20] and in assay [6] was “inactive” throughout. Further, the Potency entry in [8], in assay [10], in [11], in assay [12], in assay [13] and in assay [14] was “inactive” throughout. The Potency entry in [15], in assay [16], in assay [17], in [18] and in assay [19] was “inactive” in each case.
`C[C@@H]1O[C@@H](O[C@H]2C[C@@H](O)[C@]3(CO)[C@H]4[C@H](O)C[C@]5(C)[C@@H](C6=CC(=O)OC6)CC[C@]5(O)[C@@H]4CC[C@]3(O)C2)[C@H](O)[C@H](O)[C@H]1O`: the Potency was 730 nM (active) and 1.06 µM (active) in assay [1]; 163 nM (active) and 211 nM (active) in assay [2]; 0.112 µM (active) in assay [7]; 0.126 µM (active) in assay [8]. Further, the Potency result in assay [3], in assay [4], in assay [20], in assay [16], in assay [17] and in [18] was “inactive” each time. Moreover, in assay [19], the Potency result is “inactive”.
Turning to `c1ccc(N=Nc2ccccc2)cc1`, the Potency entry in assay [1], in assay [2], in assay [3], in assay [4], in assay [5] and in [6] was “inactive” throughout. Also, the Potency result in assay [7], in [8], in assay [9], in [10], in assay [11] and in assay [12] was “inactive” each time. For the same molecule, the Potency entry in [13], in assay [14], in [15], in assay [16], in [17] and in assay [18] was “inactive” in each case. In assay [19], the Potency entry was “inactive”.
As to `NNc1ccccc1`, the Potency entry in [1], in assay [2], in assay [3], in assay [4], in assay [20] and in assay [6] was “inactive” in each case. In addition, the Potency entry in assay [7], in assay [14], in assay [15], in assay [16], in assay [17] and in [18] was “inactive” each time. The Potency result in [19] was “inactive”.
Turning to `CNC(=O)Oc1ccccc1OC(C)C`, the Potency entry in [1], in assay [2], in [3], in [4], in assay [20] and in [7] was “inactive” each time. Besides, the Potency entry in [8], in assay [11], in [12], in assay [13], in assay [14] and in [15] was “inactive” throughout. In addition, the Potency result in [16], in [18] and in assay [19] was “inactive” in each case.
As for `CCCOC(=O)c1cncn1C(C)c1ccccc1` (centres undefined), the Potency entry in assay [1], in assay [2], in assay [3], in [4], in assay [5] and in assay [6] was “inactive” in each case. Also, the Potency result in assay [7], in [8], in [9], in [10], in assay [11] and in assay [12] was “inactive” in each case. The Potency result in assay [13], in assay [14], in assay [15], in assay [16], in [17] and in assay [18] was “inactive” each time. The Potency result in assay [19] was “inactive”.
In the case of `CN=C=O`, the Potency result in assay [1], in assay [2], in assay [3], in assay [4], in [5] and in [6] was “inactive” in each case. Besides, the Potency result in assay [7], in [8], in [9], in [10], in [11] and in assay [12] was “inactive” in each case. The Potency result in assay [14], in assay [15], in assay [16] and in [18] was “inactive” each time.
